ATXN viability: Viability Counterscreen for Primary qHTS for Inhibitors of ATXN expression; Potency, µM (titrated, usually from 56.7 µM), most hits filed as cytotoxic; hit rate 0.49% among 400,000; S2 cells (HEK-293 line with an ATXN2-luciferase reporter) viability, CellTiter-Fluor protease fluorescence, 24 h; note: nearly all actives have a fitted effect of over 40% in size
TGFb SMAD3 inh: qHTS for Inhibitors of TGF-b; HepG2 CAGA-GFP TGF-b/SMAD3 reporter, GFP fluorescence, 18 h; TGF-beta stimulated, 500 pg/mL final; Potency, µM (highest dose often 46.1 µM), inactives show top-dose activity, negative = inhibition, most hits filed as inhibitors; hit rate 1.2% among 410,000; note: % is set by controls: 0 for no effect and ±100 for the full control effect; nearly all actives have a fitted effect of over 65% in size
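HEPG2 CAGA-GFP cells (1000/well, DMEM with 1% FBS) were pre-incubated 2 h at 37 degrees C, given compound by pin tool, then stimulated with TGF-beta at 500 pg/mL final for 18 h before per-cell GFP fluorescence imaging.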
DT40 TDP1 CPT: qHTS for Inhibitors of human tyrosyl-DNA phosphodiesterase 1 (TDP1): qHTS in cells in presence of CPT | chicken DT40 Tdp1-/-;hTDP1 cells + 20 nM CPT, ATP luminescence, 48 h | Potency, µM (titrated, usually from 46.2 µM), without a hit: at the highest dose activity change, negative = growth inhibition, usual class: inhibitors | hit rate 12% among 420,000 | AID 686979, 2013; note: % is set by controls: 0 for no effect and ±100 for the full control effect; nearly all actives have a fitted effect of over 55% in size
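Chicken DT40 Tdp1-/- cells stably complemented with human TDP1 were seeded at 400 cells/well in medium containing 20 nM camptothecin, exposed to pin-transferred compounds, and grown at 37 °C for at least 48 hr. Viability was read as ATP luminescence.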
ATXN2 expr inh: Primary qHTS for Inhibitors of ATXN expression; HEK-293 ATXN2-luciferase reporter, luminescence, 24 h; Potency, µM (titrated, usually from 57 µM), inactives show at the highest dose activity change, negative = inhibition, usual class: inhibitors; hit rate 0.72% among 360,000; AID 1745845, 2022; note: % is set by controls: 0 for no effect and ±100 for the full control effect; nearly all actives have a fitted effect of over 55% in size
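ATXN2-luciferase reporter cells (luciferase flanked by upstream and downstream ATXN2 gene portions) were treated 24 h at 37 °C with compounds at up to 57 uM. SteadyGlo luminescence gave expression; GF-AFC fluorescence gave viability.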
HepG2 viability: qHTS for Inhibitors of TGF-b: Cytotox Counterscreen. HepG2 CAGA-GFP viability, ATP luminescence, 18 h. Potency, µM (doses to about 46.1 µM), inactives show top-dose activity change, negative = cytotoxicity, hits mostly cytotoxic. hit rate 0.76% among 410,000. AID 588856, 2011
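HepG2 CAGA-GFP cells (1000/well, DMEM with 1% FBS) received compound, then TGF-beta at 500 pg/mL final, and were incubated 18 hours at 37 degrees C. Viability was read by CellTiter-Glo luminescence. Media-only wells were set as complete cell-killing and DMSO as no toxicity.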
DT40 TDP1 no CPT: qHTS for Inhibitors of human tyrosyl-DNA phosphodiesterase 1 (TDP1): qHTS in cells in absence of CPT; AID 686978, 2013; Potency, µM (highest dose often 46.2 µM), without a hit: at the top dose activity change, negative = growth inhibition, usual class: inhibitors; DT40 Tdp1-/- hTDP1 cells, no CPT, ATP luminescence, 48 h; hit rate 15% among 420,000; note: % is set by controls: 0 for no effect and ±100 for the full control effect; nearly all actives have a fitted effect of over 55% in size
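Chicken DT40 Tdp1-/- cells complemented with human TDP1, screened without camptothecin (DMSO vehicle only), 400 cells/well. Compounds pin-transferred, cells incubated at 37 °C for at least 48 hr. Growth read as ATP-dependent luminescence (CellTiter-Glo, 30 min at RT).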
Numbers without * were called inactive; i = inactive; ? = inconclusive; / = not tested or not shown; [ ] = dose if it differs, or a comment. Most compounds without a hit are left out; they make up all but 17% or so of the library. Calls come from the whole dose curve; as a rule, active = well fitted curve in the direction sought with a large enough effect; inconclusive = small, poorly fitted or top-dose-only effect, or another doubt; inactive = no such curve, though single readings can be large; an effect the other way counts as inactive or inconclusive. Potency is the fitted concentration of half-maximal effect.

SMILES	ATXN viability	TGFb SMAD3 inh	DT40 TDP1 CPT	ATXN2 expr inh	HepG2 viability	DT40 TDP1 no CPT
CCOC(=O)Cc1csc(SCn2nnc3ccccc3c2=O)n1	i	0%	-22%	9%	-7%	?
CC(=O)CSc1nsc(SCC(C)=O)c1C#N	i	-10%	18µM*	1%	-19%	18µM*
NS(=O)(=O)c1ccc(CCNC(=O)Nc2ccc(Cl)c(Cl)c2)cc1	i	-29%	?	?	-16%	23µM*
CCCCn1nnnc1C1(C)CCC(=O)N1Cc1ccc(OC)cc1 (stereo not given)	i	/	-11%	7%	/	-12%
COC(=O)c1ccc(C(C(=O)NC2CCCCC2)N(C(=O)Cc2cccs2)C2CC2)cc1 (stereo not given)	/	-5%	8.2µM*	/	-8%	10µM*
CC(=C(CCOC(=O)C(C)C)SSC(CCOC(=O)C(C)C)=C(C)N(C=O)Cc1cnc(C)nc1N)N(C=O)Cc1cnc(C)nc1N	i	/	-20%	-15%	/	-20%
COc1ccc(Nc2nc(S(=O)(=O)c3ccc(C)cc3)c(Cl)s2)cc1	i	11µM*	?	?	-30%	?
CC(=O)c1cccc(NC(=O)Cc2cccs2)c1	i	-2%	-2%	9%	2%	-21%
O=C(CN1CCN(Cc2ccc3c(c2)OCO3)CC1)NCC(F)(F)F	i	-17%	-2%	5%	-7%	-3%
Cc1ccc(S(=O)(=O)NNC(=O)Nc2ccc(Cl)c(Cl)c2)cc1	i	7%	?	/	15%	16µM*
Cc1cnc(NC(=O)CN2CCN(c3ccccn3)CC2)s1	?	?	?	8.9µM*	-22%	?
CC(=O)Nc1nc(C)c(C(C)=O)s1	i	0%	15µM*	3%	0%	?
COC(=O)[C@@H]1CCCN1C(=O)c1c(OC)cc(=O)n2c1CCN(Cc1cc(OC)ccc1F)CC2	i	/	-2%	/	/	-23%
O=C(c1ccc(CS(=O)c2ccccc2Cl)o1)N1CCN(c2cccc(Cl)c2)CC1 (stereo not given)	/	?	0.26µM*	/	-34%	0.52µM*
Cc1ccc2[nH]c(=O)c(CN(CCCN(C)C)C(=O)Nc3ccc(Cl)cc3)cc2c1	?	23%	7.1µM*	?	-24%	6.3µM*
S=c1[nH]nc(Cc2ccc(Cl)cc2)o1	i	-8%	-16%	2%	-4%	-11%
CC(C)(C)c1ccc(NC(=O)c2cc(C3CCCN(C(=O)CCc4ccccc4)C3)on2)cc1 (stereo not given)	?	28%	8.2µM*	-12%	-21%	12µM*
CSc1ccccc1NC(=O)CN1CCN(c2ccccn2)CC1	i	-16%	23µM*	-28%	-15%	?
Cc1c(CNCCCc2ccccc2)c(C(=O)O)c(C)n1Cc1cccc(Cl)c1	?	-18%	?	-2%	-15%	21µM*
Cc1ccc(NS(=O)(=O)c2cc(C(=O)N(C)C)ccc2C)cc1C	i	-4%	21%	-22%[11.3 µM]	5%	-22%
Cc1nc2c(Br)c3nc(C(F)(F)F)[nH]c3c(Br)c2[nH]1	i	-7%	-6%	12%	5%	-20%
Cc1ccc(-n2ncc3c(Nc4cccc(C)c4C)ncnc32)cc1	i	4%	?	44%	-12%	?
CCC1(C)N=C(c2ccc3c(c2)OCO3)CC(c2ccccc2O)N1 (stereo not given)	i	-20%	13µM*	49%	-37%	13µM*

Source: PubChem
